From PubChem BioAssay
In the library only some 3.4% were active in any assay of this set; here they are far more common.
GPR151 ag – human GPR151 activation; activation, % at 11.2 µM; 1% of 650,000 active; PathHunter beta-arrestin GPR151 cells, luminescence; Q8TDV0; in the data active = activation above about 4.9%;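 note: 0% = median of compound wells and 100% = cells with positive control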
MITF primary – inhibitors of human MITF | AID 1259374 | AlphaScreen MITF homodimerization, bead proximity signal | inhibition, % at 2.6 µM | O75030 | 0.91% of 650,000 active; in the data active = inhibition above about 50%;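 note: 0% = vehicle wells with protein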
TEAD-YAP block – TEAD-YAP interaction inhibition. 1.4% of 640,000 active. inhibition, % at 9.12 µM. HEK-TIYL cells, TEAD-Gal4/YAP UAS-luciferase luminescence; in the data active = inhibition above about 32%;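 note: 0% = median of test compound wells and 100% = reference inhibitor wells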
FBW7 act – human FBW7 E3 ligase activation, primary screen | AlphaScreen FBW7–phospho-cyclin E peptide binding, activator screen | normalized activity (activation), % at 26.1 µM | 0.13% of 650,000 active; in the data active = normalized activity above about 1.9%;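 note: purified mutant Fbw7 with reduced substrate affinity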
Target sequence (Q969H0 whole entry, looked up): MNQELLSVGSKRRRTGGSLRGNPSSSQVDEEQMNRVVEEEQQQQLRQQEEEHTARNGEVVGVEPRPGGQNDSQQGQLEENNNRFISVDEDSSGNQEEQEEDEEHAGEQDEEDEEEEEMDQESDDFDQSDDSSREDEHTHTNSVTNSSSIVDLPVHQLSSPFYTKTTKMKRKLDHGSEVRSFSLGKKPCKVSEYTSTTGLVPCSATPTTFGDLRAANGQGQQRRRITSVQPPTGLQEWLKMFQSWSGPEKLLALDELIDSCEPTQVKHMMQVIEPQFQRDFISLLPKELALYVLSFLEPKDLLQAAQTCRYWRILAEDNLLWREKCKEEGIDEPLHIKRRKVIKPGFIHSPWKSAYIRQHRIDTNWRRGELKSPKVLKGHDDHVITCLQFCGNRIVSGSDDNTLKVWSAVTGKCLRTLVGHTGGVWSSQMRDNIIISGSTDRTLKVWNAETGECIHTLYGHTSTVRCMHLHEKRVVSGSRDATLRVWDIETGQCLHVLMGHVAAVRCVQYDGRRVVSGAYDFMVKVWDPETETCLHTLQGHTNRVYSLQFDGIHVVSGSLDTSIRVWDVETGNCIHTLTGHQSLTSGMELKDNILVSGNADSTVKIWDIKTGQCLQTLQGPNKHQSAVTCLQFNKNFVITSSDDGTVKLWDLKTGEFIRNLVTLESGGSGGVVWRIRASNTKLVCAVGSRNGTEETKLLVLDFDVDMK
MITF confirm – confirmation of human MITF inhibitors; inhibition, % at 2.6 µM; 16% of 4,700 active; shares compounds with MITF primary; AlphaScreen MITF homodimerization, biotin/His-MITF beads;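 active = inhibition above a cutoff derived from the DMSO control wells, cut at about 28% in these data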;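 note: 0% = MITF dimer wells with DMSO only; inhibitors lower the bead chemiluminescence by keeping MITF from dimerizing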
AlphaScreen intf2 – counter-screen: compounds optically interfering with AlphaScreen; shares compounds with MITF primary; LysRS AlphaScreen counterscreen, signal interference, triplicate; inhibition, % at 2.6 µM; 7.6% of 4,700 active;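 active = inhibition above a cutoff derived from the DMSO control wells, cut at about 30% in these data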
* hit, by the source's call; . = no result shown.

SMILES | GPR151 ag | MITF primary | TEAD-YAP block | FBW7 act | MITF confirm | AlphaScreen intf2
O=C(Nc1ccc(I)cc1)c1cc2ccccc2oc1=O | 0 | -3 | -2 | 0 | . | .
CC1CCC(N2CCN(Cc3ccccc3F)CC2)CC1 (configuration not stated) | -1 | 63* | 7 | 0 | -4 | 10
Cc1ccccc1CNC(=O)C(C)SCc1ccccc1 (configuration not stated) | 0 | 3 | 5 | 1 | . | .
CN(C)c1ccc(/C=N/Nc2ccc(S(=O)(=O)O)cc2)cc1 | 0 | -3 | 5 | 0 | . | .
O=C(Nc1nnc(SCc2ccccc2)s1)c1cccs1 | 1 | 10 | -16 | 0 | . | .
CC1CCc2sc3ncnc(N4CCN(CCOc5ccc(Cl)cc5)CC4)c3c2C1 (configuration not stated) | 0 | 17 | -4 | 1 | . | .
Oc1ccccc1/C=N/N1CCN(Cc2ccc(Cl)cc2)CC1 | 4 | 0 | 2 | 0 | . | .
CCOc1ccccc1C(=O)N/N=C/c1cccc(OC)c1O | -2 | 13 | -2 | 0 | . | .
CCN(CC)CCCNCc1c(F)cccc1Cl | 1 | 57* | -3 | 0 | 19 | 8
Fc1ccc(N2CN(Cc3ccco3)CNC2=S)cc1 | 0 | 4 | 12 | 0 | . | .
COc1ccc(OC)c(CN2CCN(Cc3ccccc3C)CC2)c1 | -2 | 51* | -3 | 0 | 6 | 8
O=C(NC1CCCCC1)c1cn2ccsc2n1 | 2 | 3 | -18 | 0 | . | .
Cc1cccc(CN2CCN(c3ncccn3)CC2)c1 | 3 | 54* | -12 | 0 | 7 | 10
Cc1ccc(OCCN2CCOCC2)cc1C | 1 | -18 | -8 | 0 | . | .
CCN1CCN(C(=O)c2cccc(C(F)(F)F)c2)C(C(=O)N(CC)CC)C1 (configuration not stated) | 0 | -1 | -3 | 0 | . | .
COc1ccc(-c2cc(N3CCCN(C)CC3)ncn2)cc1 | -1 | 10 | -14 | 0 | . | .
CCc1ccc(CN2CCN(S(=O)(=O)CC)CC2)cc1 | 3 | 51* | -9 | 0 | 25 | 17
c1ccc(OCCNc2nc(Nc3cccnc3)nc3c2ncn3-c2ccccc2)cc1 | 2 | -4 | 11 | 0 | . | .
Cc1cccc(NC(=O)c2ccc(COc3ccccc3Br)cc2)n1 | -1 | 70* | 1 | 0 | -5 | -5
COc1cccc(CN2CCN(Cc3cccc(F)c3)CC2)c1OC | -1 | 66* | -5 | 0 | 14 | 21
CNS(=O)(=O)c1ccc(N/C=C(\C#N)c2nc3ccccc3o2)cc1 | 1 | 12 | -30 | 0 | . | .
Cc1c(C(=O)NCCCN2CCOCC2)sc2ncn(Cc3cccc(F)c3)c(=O)c12 | 0 | 5 | -6 | 0 | . | .
O=C(CSc1nnc(-c2cccnc2)o1)c1ccc2ccccc2c1 | 0 | 0 | -2 | 0 | . | .
CN(C)CCNCCCOc1ccccc1-c1ccccc1 | 1 | 74* | -1 | 0 | 2 | 22
CCCCCc1c(C)c(C#N)c2nc3ccccc3n2c1Nc1ccc(OC)cc1 | 1 | 10 | 1 | 0 | . | .
SMILES | GPR151 ag | MITF primary | TEAD-YAP block | FBW7 act | MITF confirm | AlphaScreen intf2
O=C(C1CCN(Cc2nc3ccccc3[nH]2)CC1)N1CCc2ccccc2C1 | 0 | 62* | 13 | 0 | 6 | 15
C=CCOc1ccc(/C=N/NC(=O)C(=O)Nc2ccc(OCC)cc2)cc1 | 2 | 10 | 1 | 0 | . | .
O=C(CNCCOCCO)N1c2ccccc2Sc2ccccc21 | 1 | 74* | 12 | 0 | 6 | 7
O=C(NCc1cccc(F)c1)C1CC2CCCN2C12C(=O)Nc1ccccc12 (configuration not stated) | 4 | 3 | 7 | 0 | . | .
O=S(=O)(Cc1ccccc1)N1CCN(Cc2ccc(Br)cc2)CC1 | 2 | 59* | 1 | 0 | 10 | 9
CC(=O)c1ccc(OCCCCN2CCN(C)CC2)cc1 | 0 | 52* | -8 | 0 | 9 | 22
CC1C(=O)Nc2ccc(S(=O)(=O)Nc3cccc(C(F)(F)F)c3)cc2NC1=O (configuration not stated) | 0 | -12 | -7 | 0 | . | .
CN1C(=O)/C(=C/c2cn(CC(N)=O)c3ccccc23)c2ccccc21 | 1 | 5 | 3 | 0 | . | .
O=[N+]([O-])c1ccc2nc(CCCc3nc4ccc([N+](=O)[O-])cc4[nH]3)[nH]c2c1 | -1 | 5 | 13 | 0 | . | .
CCOC(=O)C1CCN(c2c(Nc3ccc(C)c(F)c3)c(=O)c2=O)CC1 | 0 | -1 | -10 | 0 | . | .
CC1=NN(c2nnc(C)c(=O)[nH]2)C(=O)C1 | -1 | 103* | 7 | 0 | 83* | 100*
COc1ccc(CN2CCN(Cc3cccc(F)c3)CC2)c(OC)c1OC | 1 | 47 | 6 | 0 | . | .
COc1cccc(OCCOCC(O)CN2CCN(c3ccccc3)CC2)c1 (configuration not stated) | -3 | 15 | 1 | 0 | . | .
O=C(O)c1nsnc1C(O)C(O)C(=O)O (configuration not stated) | -1 | 68* | -1 | 0 | -7 | 1
COc1cccc(C(=O)N[C@H]2C[C@H]3C(=O)N[C@H](C)C(=O)N3C2)c1 | -1 | 66* | -5 | 0 | -2 | -7
COc1ccc(-c2cc3ccccc3n2CC(O)CNCCO)cc1 (configuration not stated) | -1 | 53* | 11 | 0 | 3 | -2
COc1cc(C(=O)/C(=C/c2ccc(C)cc2)c2nc3ccccc3o2)cc(OC)c1OC | -1 | -11 | 5 | 0 | . | .
CCN1CCN(CCNC(=O)CCCN2C(=S)NC(C)(C)CC2C)CC1 (configuration not stated) | 1 | 71* | 8 | 0 | 5 | 6
CC1CCCC(NC(=O)c2cccc(NS(=O)(=O)c3ccc(Br)cc3)c2)C1C (configuration not stated) | 1 | -3 | -3 | 0 | . | .
CC1CCCC(N2CCN(Cc3cccc(Cl)c3)CC2)C1 (configuration not stated) | 1 | 67* | -5 | 0 | 1 | -6
O=C(O)c1ccc(-n2cccc2/C=C2/NC(=O)N(c3ccc(Cl)cc3)C2=O)cc1 | 0 | 55* | -15 | 0 | 74* | 34*
COc1ccc(-c2nc3ccccc3c(=O)n2OC(=O)c2ccc(C(C)(C)C)cc2)cc1OC | -2 | -3 | -14 | 0 | . | .
CCCCNCCOCCOc1ccc(C)c(C)c1 | 1 | 61* | 1 | 0 | 0 | 4
CN1CCN(Cc2coc3c(Cl)cc(Cl)cc3c2=O)CC1 | 1 | 64* | -3 | 0 | 0 | 1
COc1ccc(-c2ncn(-c3ccc(Nc4ncc5ccc(-c6cnn(C)c6)cc5n4)cc3)n2)cn1 | 0 | 55* | 9 | 1 | 12 | 8
Fc1ccc(Cc2nnc(-c3ccc(F)cc3)o2)cc1 | 0 | -3 | -63 | 0 | . | .
C=CCc1ccc(OCCOCCNC(C)CC)c(OC)c1 (configuration not stated) | -1 | 77* | 5 | 0 | 8 | 7
COc1cc(CN2CCN(Cc3ccc(C(F)(F)F)cc3)CC2)cc(OC)c1OC | 0 | 85* | 19 | 1 | 4 | 17
CCOc1ccc(N=c2sc(C3=c4ccccc4=NC3=O)c(O)n2-c2ccc(OCC)cc2)cc1 | 3 | 113* | 0 | 0 | 10 | 18
